Screening data as filed in PubChem BioAssay.
Abeta rescue – compounds reversing amyloid beta toxicity in yeast; hit rate 0.063% among 410,000; Potency, µM (top dose mostly 46.1 µM), most hits filed as activators; yeast expressing A-beta42, growth rescue, OD600, 48 h; response scale: 0% DMSO, 100% iron-clioquinol control; AID 1347071; note: potency is the fitted concentration of half-maximal effect; nearly all actives have a fitted effect of over 55% in size
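Growth rescue measured by 600 nm absorbance after 48 h yeast culture at 30 C with compound. Values normalized between DMSO and an equimolar ferric chloride plus clioquinol control.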
FUS yeast rescue – suppressors of FUS proteinopathy in yeast; Potency, µM (top dose mostly 76.6 µM), usual class: activators; hit rate 0.24% among 390,000; AID 1347120; S. cerevisiae FUS-expressing, growth rescue, OD600, 24 h;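 note: potency is the fitted concentration of half-maximal effect; plate controls were DMSO vehicle for no effect and reference control for full effect; nearly all actives have a fitted effect of over 55% in size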
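Quantitative HTS measuring growth restoration of FUS-toxic yeast. Galactose-induced cells (OD 0.005) were exposed 24hr at 30C to compounds at several concentrations, then absorbance at 600 nm was recorded.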
CCT modulator – modulators of cytosolic chaperonin (CCT/TRiC) activity | purified chaperonin ATPase assay, HTRF ADP detection, 30 min | activity change, % (test concentration not listed), hits read low | hit rate 0.3% among 360,000 | AID 651819; in the data active = activity change below about -30%; note: % is set by controls: 0 for no effect and ±100 for the full control effect
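Nucleotide hydrolysis assay: TRiC at 20–40 nM final (set by batch activity) with 10 uM ATP, 30 min at 37 °C, in presence of 76 uM compound. Detection by competitive ADP HTRF, 30 min ambient.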
TDP43 rescue – inhibitors of TDP-43 toxicity in yeast; TDP-43 expressing yeast growth rescue, BacTiter-Glo, 24 h; Potency, µM (highest dose often 46.1 µM), for inactives: at the top dose growth rescue (activation), hits mostly activators; hit rate 1.8% among 410,000; AID 652104; note: potency is the fitted concentration of half-maximal effect; % of control where 0% means no effect; nearly all actives have a fitted effect of over 50% in size
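Galactose-induced TDP-43 yeast, OD600=0.02, compound pinned; 24 hr, 30 deg C; BacTiter-Glo luminescence for growth. Inhibitors of TDP-43 toxicity read as activators.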
Mm-Cpn inhibitor – blocks the Methanococcus maripaludis chaperonin Mm-Cpn. purified Mm-Cpn ATPase, ADP Transcreener TR-FRET. Potency, µM (series often up to 76.9 µM), inactives show at the highest dose activity, negative = inhibition, actives largely listed as inhibitors. hit rate 0.031% among 330,000. AID 504842; note: potency is the fitted concentration of half-maximal effect; % is set by controls: 0 for no effect and ±100 for the full control effect; nearly all actives have a fitted effect of over 80% in size
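Purified archaeal Mm-CPN (25nM final) preincubated 10 min at 37degC with compound, then 10uM ATP for 30 min at 37degC; ADP measured by HTRF Transcreener TR-FRET; buffer 30 mM TRIS pH 7.4, 100mM KCl, 5mM MgCl2, 1mM DTT.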
aSyn rescue – inhibitors of alpha-synuclein toxicity in yeast | hit rate 0.14% among 370,000 | Yeast expressing alpha-synuclein, growth rescue, BacTiter-Glo, 24 h | Potency, µM (titrated, usually from 46.1 µM), inactives show at the top dose growth rescue (activation), most hits filed as activators; note: potency is the fitted concentration of half-maximal effect; % of control where 0% means no effect; nearly all actives have a fitted effect of over 65% in size
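Readout is rescue of growth in alpha-synuclein-expressing yeast, so inhibitors of toxicity appear as activators. Growth after 24 hr at 30 deg C in galactose medium is quantified by luminescence.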
* marks the source's active call; other numbers are inactive results. In the library only some 2.3% were active in any assay of this set; here they are far more common. Unless noted, calls come from the whole dose curve; as a rule, active = well fitted curve in the direction sought with a large enough effect; inconclusive = small, poorly fitted or top-dose-only effect, or another doubt; inactive = no such curve, though single readings can be large; an effect the other way counts as inactive or inconclusive.

How did O=S1(=O)c2ccc(Br)cc2OC[C@H](Cc2ccccc2)N1Cc1cn(Cc2ccc(C(F)(F)F)cc2)nn1 do in these assays?
FUS yeast rescue: inactive

What do the screens show for `S=C(Nc1cc(Cl)cc(Cl)c1)NC(c1ccccc1)c1ccccc1`?
FUS yeast rescue: inactive

What do the screens show for `CC(C)NC(=S)N/N=C/c1cc(Br)ccc1O`?
Abeta rescue: inconclusive; FUS yeast rescue: inactive; CCT modulator: -1; TDP43 rescue: inconclusive; Mm-Cpn inhibitor: 0%; aSyn rescue: 18µM*

Results for O=C(O)c1cncc(C#Cc2ccccc2)c1 ?
Abeta rescue: inactive; FUS yeast rescue: inactive; CCT modulator: 0; TDP43 rescue: 21%; Mm-Cpn inhibitor: -8%; aSyn rescue: 12%

Results for CN(CC(=O)Nc1ccccc1Br)C(=O)c1cc2c(s1)CCCCC2 ?
Abeta rescue: inactive; FUS yeast rescue: inactive; CCT modulator: -1; TDP43 rescue: 18µM*; Mm-Cpn inhibitor: -2%; aSyn rescue: 2%

What do the screens show for `COc1ccc(NS(=O)(=O)c2ccc3ccccc3c2)c2ncccc12`?
Abeta rescue: 4.5µM*; FUS yeast rescue: inactive; CCT modulator: 0; TDP43 rescue: inconclusive; Mm-Cpn inhibitor: 3%; aSyn rescue: inconclusive

What do the screens show for `O=C(COC(=O)Cc1c(Cl)cccc1Cl)NC1CCCC1`?
Abeta rescue: inactive; FUS yeast rescue: inactive; CCT modulator: -3; TDP43 rescue: 20µM*; Mm-Cpn inhibitor: 1%; aSyn rescue: 12%

Results for Cc1cnn(C(=S)NCc2ccc(Cl)cc2)c1 ?
Abeta rescue: inactive; FUS yeast rescue: inactive; CCT modulator: -2; TDP43 rescue: 24%; Mm-Cpn inhibitor: -1%; aSyn rescue: -5%

How did O=C(NCc1ccco1)c1cc2cc(Br)ccc2o1 do in these assays?
Abeta rescue: inactive; FUS yeast rescue: inactive; CCT modulator: -1; TDP43 rescue: 22µM*; Mm-Cpn inhibitor: 2%; aSyn rescue: -3%

How did CSc1nn(Cc2ccc(Cl)cc2)c(N(C(C)=O)C(C)=O)c1S(=O)(=O)c1ccccc1 do in these assays?
Abeta rescue: inactive; FUS yeast rescue: inactive; TDP43 rescue: inconclusive

What do the screens show for `O=C1CC(SCc2nc3ccccc3[nH]2)C(=O)N1c1ccc(Cl)cc1` (stereo not given)?
Abeta rescue: inactive; FUS yeast rescue: inactive; CCT modulator: 2; TDP43 rescue: 18%; Mm-Cpn inhibitor: 1%; aSyn rescue: -9%

What do the screens show for `CC1CC(C)CN(S(=O)(=O)c2ccc(NC(=O)CN3C(=O)NC(C)(c4ccccc4)C3=O)cc2)C1` (stereo not given)?
Abeta rescue: inactive; CCT modulator: -2; TDP43 rescue: 22%; Mm-Cpn inhibitor: -3%; aSyn rescue: 1%

What do the screens show for `O=C(Nc1ccc(F)cc1)C1CCCN1S(=O)(=O)c1ccc(Br)cc1` (stereo not given)?
Abeta rescue: inactive; FUS yeast rescue: inactive; CCT modulator: -1; TDP43 rescue: inconclusive; Mm-Cpn inhibitor: 1%; aSyn rescue: -15%

How did COc1ccc(Nc2nnc(SCC(=O)NC3CC3)s2)cc1 do in these assays?
Abeta rescue: inactive; FUS yeast rescue: inactive; CCT modulator: 1; TDP43 rescue: 9%; Mm-Cpn inhibitor: 0%; aSyn rescue: 2%

Results for CSc1ccccc1C(=O)NC1CCCN(c2ccc(C(F)(F)F)cn2)C1 (stereo not given) ?
Abeta rescue: 22µM*; FUS yeast rescue: inactive; CCT modulator: -1; TDP43 rescue: inconclusive; Mm-Cpn inhibitor: -2%; aSyn rescue: -1%

What do the screens show for `Cc1cc(Nc2ccccc2)n(-c2ccc(Br)cc2)n1`?
Abeta rescue: inactive; FUS yeast rescue: inactive; CCT modulator: 0; TDP43 rescue: inconclusive; Mm-Cpn inhibitor: 1%; aSyn rescue: 11%

How did CCc1sc(C(=O)Nc2nccs2)cc1C do in these assays?
Abeta rescue: inactive; FUS yeast rescue: inactive; CCT modulator: 2; TDP43 rescue: -17%; Mm-Cpn inhibitor: 0%; aSyn rescue: -14%

How did O=C(Nc1ccccc1)c1cccc2c(-c3cccnc3)coc12 do in these assays?
Abeta rescue: inactive; FUS yeast rescue: inactive; CCT modulator: 1; TDP43 rescue: 14µM*; aSyn rescue: 0%

What do the screens show for `O=C(CNc1ccc(Cl)cc1)c1ccc(Br)cc1`?
Abeta rescue: inactive; FUS yeast rescue: inactive; CCT modulator: -6; TDP43 rescue: 18%; Mm-Cpn inhibitor: 1%; aSyn rescue: 7%

What do the screens show for `O=C(COc1ccc(Cl)cc1)NNC(=O)c1ccccn1`?
Abeta rescue: inconclusive; FUS yeast rescue: inactive; CCT modulator: 0; TDP43 rescue: 14µM*; Mm-Cpn inhibitor: -13%; aSyn rescue: inconclusive

What do the screens show for `O=c1c2ccccc2nc(-c2ccccc2)n1Cc1ccccc1`?
Abeta rescue: inactive; FUS yeast rescue: inactive; CCT modulator: -4; TDP43 rescue: 22µM*; Mm-Cpn inhibitor: -1%; aSyn rescue: -8%

How did CC(C)(C)OC(=O)N1CCC(NC(=O)c2nc[nH]c2C(=O)NC2CCN(C(=O)OC(C)(C)C)CC2)CC1 do in these assays?
Abeta rescue: inactive; FUS yeast rescue: 11µM*; CCT modulator: -3; TDP43 rescue: -1%; Mm-Cpn inhibitor: -3%; aSyn rescue: 0%

What do the screens show for `CC(C)(C)c1ccc(-n2nc(C(N)=O)c(O)cc2=O)cc1`?
Abeta rescue: inactive; FUS yeast rescue: inactive; CCT modulator: -3; TDP43 rescue: 16%; Mm-Cpn inhibitor: -3%; aSyn rescue: 9%

What do the screens show for `COc1cccc(CN(C)C(=O)c2ccc(N3CCCC3)c([N+](=O)[O-])c2)c1`?
Abeta rescue: inactive; FUS yeast rescue: inactive; CCT modulator: -1; TDP43 rescue: 20µM*; Mm-Cpn inhibitor: -3%; aSyn rescue: -1%

How did O=C1C=C(c2cccc(Cl)c2O)C[C@@H](c2ccc3c(c2)OCO3)C1 do in these assays?
Abeta rescue: inactive; FUS yeast rescue: inactive; CCT modulator: -1; TDP43 rescue: 3.5µM*; Mm-Cpn inhibitor: -2%; aSyn rescue: inconclusive

Results for CCc1nnc(NC(=O)CCn2cnc3ccccc3c2=O)s1 ?
Abeta rescue: inactive; FUS yeast rescue: inactive; CCT modulator: -31*; TDP43 rescue: -6%; Mm-Cpn inhibitor: 0%; aSyn rescue: -1%

Results for COc1ccc(/C=C/c2nc(C#N)c(N3CCCCCC3)o2)cc1OC ?
Abeta rescue: inactive; FUS yeast rescue: inactive; TDP43 rescue: 18µM*

How did O=C(COC(=O)c1cccc(Br)c1)NCCc1ccc(F)cc1 do in these assays?
Abeta rescue: inconclusive; FUS yeast rescue: inactive; CCT modulator: 0; TDP43 rescue: 13µM*; Mm-Cpn inhibitor: -8%; aSyn rescue: 3%

What do the screens show for `COc1ccc(-c2ccc(C(=O)Nc3cccc(NS(C)(=O)=O)c3)c3occc23)c(C)c1`?
Abeta rescue: inactive; FUS yeast rescue: inconclusive; CCT modulator: 2; TDP43 rescue: 14µM*; aSyn rescue: -7%
